Data taken from PubChem BioAssay AID1159580 (chemical genetic matrix, 2015).
The whole screen tested about 5,500 compounds, of which about 2,000 (36%) were called active. Inconclusive results (about 18%) are left out. Cut-off read from the data, not from the text of the source: active = normalized growth mostly below about 0.91 (no sharp cut-off); inconclusive = no clear call, values can overlap the other calls; inactive = mostly above about 0.92. The list shows a part of the results.

Assay: chemical genetic growth profiling, strain panel (AID 1159580);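 note: tested at 20 µM; growth read once vehicle control cultures reached saturation at 30 °C; 1 = growth at the plate median or of vehicle wells; lower values mean less growth of the strain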
Settings: S. cerevisiae deletion strains, growth OD

Measured: normalized growth

CC(CCC(=O)O)[C@H]1CCC2C3CC[C@@H]4C[C@H](O)CC[C@]4(C)C3CC[C@@]21C (stereo partly drawn)
inactive: locus YJL187C, strain SWE1, stronger effect = lower value 0.979 | locus YJR066W, strain TOR1, stronger effect = lower value 0.952 | locus YKL009W, strain mrt4, stronger effect = lower value 0.935 | locus YKL068W, stronger effect = lower value 1.05 | locus YKL085W, strain MDH1 (second series), stronger effect = lower value 1.03 | locus YKL085W, strain MDH1, stronger effect = lower value 1.03 | locus YKL160W, strain elf1, stronger effect = lower value 0.927 | locus YKR026C, strain gcn3, stronger effect = lower value 1.02 | locus YKR091W, strain srl3, stronger effect = lower value 1.03 | locus YLL001W, strain dnm1, stronger effect = lower value 0.933 | locus YLL026W, stronger effect = lower value 0.955 | locus YLL041C, strain sdh2, stronger effect = lower value 1.02 | locus YLR058C, strain SHM2, stronger effect = lower value 0.893 | locus YLR113W, strain HOG1, stronger effect = lower value 0.963 | locus YLR221C, strain rsa3, stronger effect = lower value 0.938 | locus YLR258W, strain gsy2, stronger effect = lower value 0.967 | locus YLR268W, strain sec22, stronger effect = lower value 0.886 | locus YLR357W, strain rsc2, stronger effect = lower value 1.07 | locus YLR370C, strain arc18, stronger effect = lower value 0.991 | locus YLR371W, strain rom2, stronger effect = lower value 1.09 | locus YLR384C, strain iki3, stronger effect = lower value 1.07 | locus YML016C, strain PPZ1, stronger effect = lower value 1.01 | locus YML032C, strain rad52, stronger effect = lower value 0.914 | locus YML120C, strain ndi1, stronger effect = lower value 0.93 | locus YML124C, strain tub3, stronger effect = lower value 1.05 | locus YMR078C, strain ctf18, stronger effect = lower value 1.06 | locus YMR125W, strain sto1, stronger effect = lower value 1.08 | locus YMR129W, stronger effect = lower value 1.03 | locus YMR223W, strain ubp8, stronger effect = lower value 0.934 | locus YMR231W, strain pep5, stronger effect = lower value 0.95 | locus YNL128W, strain TEP1, stronger effect = lower value 0.866 | locus YNL183C, strain NPR1, stronger effect = lower value 0.935 | locus YNL209W, strain ssb2, stronger effect = lower value 0.993 | locus YNL233W, strain BNI4, stronger effect = lower value 0.926 | locus YNL248C, strain rpa49, stronger effect = lower value 0.938 | locus YNL250W, strain rad50, stronger effect = lower value 1.02 | locus YNL271C, strain bni1, stronger effect = lower value 1.02 | locus YNL298W, strain CLA4, stronger effect = lower value 0.978 | locus YNL322C, strain KRE1 (second series), stronger effect = lower value 1.01 | locus YNR049C, strain mso1, stronger effect = lower value 0.987 | locus YOL012C, strain htz1 1.89 | locus YOL147C, strain pex11, stronger effect = lower value 1.02 | locus YOR061W, strain CKA2, stronger effect = lower value 0.964 | locus YOR070C, strain gyp1, stronger effect = lower value 0.953 | locus YOR080W, strain dia2, stronger effect = lower value 0.973 | locus YOR144C, strain elg1, stronger effect = lower value 1.02 | locus YOR231W, strain MKK1, stronger effect = lower value 0.97 | locus YOR265W, strain rbl2, stronger effect = lower value 0.994 | locus YOR270C, strain vph1, stronger effect = lower value 0.807 | locus YOR290C, strain snf2, stronger effect = lower value 0.937 | locus YPL106C, strain sse1, stronger effect = lower value 1.12 | locus YPL240C, strain hsp82, stronger effect = lower value 1.03 | locus YPL241C, strain CIN2, stronger effect = lower value 0.997 | locus YPL256C, strain CLN2, stronger effect = lower value 1.05 | locus YPR163C, strain tif3, stronger effect = lower value 0.968 | locus YPR167C, strain met16, stronger effect = lower value 0.991 | strain wtn01, stronger effect = lower value 0.961
active: locus YJR043C, strain POL32, stronger effect = lower value 0.849 | locus YKL190W, strain CNB1, stronger effect = lower value 0.882 | locus YKR001C, strain vps1, stronger effect = lower value 0.861 | locus YLR027C, strain aat2, stronger effect = lower value 0.921 | locus YLR039C, strain RIC1, stronger effect = lower value 0.479 | locus YLR102C, strain apc9, stronger effect = lower value 1.08 [resistant] | locus YLR262C, strain YPT6 (second series), stronger effect = lower value 0.488 | locus YLR262C, strain YPT6, stronger effect = lower value 0.321 | locus YLR320W, strain mms22, stronger effect = lower value 0.706 | locus YLR330W, strain CHS5, stronger effect = lower value 0.849 | locus YLR342W, strain FKS1 (second series), stronger effect = lower value 0.566 | locus YLR342W, strain FKS1, stronger effect = lower value 0.688 | locus YLR418C, strain cdc73, stronger effect = lower value 0.74 | locus YMR058W, strain fet3, stronger effect = lower value 0.871 | locus YMR205C, strain PFK2, stronger effect = lower value 0.854 | locus YMR307W, strain GAS1, stronger effect = lower value 0.456 | locus YNL067W, strain RPL9B, stronger effect = lower value 0.756 | locus YNL071W, strain lat1, stronger effect = lower value 0.809 | locus YNL307C, strain MCK1, stronger effect = lower value 0.795 | locus YNR052C, strain pop2, stronger effect = lower value 0.838 | locus YOR001W, strain rrp6, stronger effect = lower value 0.851 | locus YOR069W, strain VPS5, stronger effect = lower value 0.876 | locus YOR083W, strain WHI5, stronger effect = lower value 0.844 | locus YOR106W, strain vam3, stronger effect = lower value 0.77 | locus YOR136W, strain idh2, stronger effect = lower value 1.08 [resistant] | locus YOR184W, strain ser1, stronger effect = lower value 0.505 | locus YOR316C, strain cot1, stronger effect = lower value 1.1 [resistant] | locus YPL051W, strain arl3, stronger effect = lower value 0.793 | locus YPL078C, strain atp4, stronger effect = lower value 0.892 | locus YPR119W, strain clb2, stronger effect = lower value 1.11 [resistant] | locus YPR141C, strain kar3, stronger effect = lower value 1.09 [resistant]
